Compound activity (PubChem)
In the library only some 7.2% were active in any assay of this set; here they are far more common.
VLA-4 inh: inhibition in a human VLA-4 binding assay; P13612; VLA-4 expressing cells, ligand binding flow cytometry; inhibition, % (about 7 µM as worked out from the volumes in the protocol); actives 0.2% (n = 330,000); AID 2557; in the data active = inhibition above about 50%
Bfl-1 A1 inh: inhibitors of the anti-apoptotic protein A1, read as caspase activation | MEF A1-2A-BIM cells, Caspase-Glo 3/7 luminescence, 3 h; percent of clofoctol response, vehicle zero | caspase activation, % (test concentration not listed) | actives 0.066% (n = 330,000);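 active = over half of replicate activation scores above 10%, or exactly half above 10 with the replicate mean above 10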
ALR inh: human ALR oxidase inhibition via reduced H2O2; P55789; inhibition, % (no concentration beside the values); purified ALR, DTT oxidation, H2O2 HRP-luminol luminescence; actives 3.8% (n = 290,000);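 active = mean replicate inhibition above about 79%, with every replicate also reaching it, limit read from the data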
Target sequence (P55789 whole entry, looked up): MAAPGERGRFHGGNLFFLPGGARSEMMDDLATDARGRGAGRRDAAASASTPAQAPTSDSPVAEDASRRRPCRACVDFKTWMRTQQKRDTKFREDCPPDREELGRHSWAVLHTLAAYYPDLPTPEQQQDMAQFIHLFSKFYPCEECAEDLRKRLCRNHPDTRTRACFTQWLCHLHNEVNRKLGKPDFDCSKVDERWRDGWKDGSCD
AHR act: activators of human aryl hydrocarbon receptor; P35869; AHR-responsive luciferase reporter cells, luminescence; activation, % at 5 µM; actives 2.5% (n = 320,000); AID 2796; in the data active = activation above about 47%;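 also: 0% = vehicle wells and 100% = reference agonist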
Efflux pump inh: inhibitors of Candida antifungal efflux pumps expressed in yeast. S. cerevisiae Candida pump triplex, Nile Red efflux. inhibition, % at 10 µM. actives 0.44% (n = 330,000);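 active = plate passing quality check with inhibition over a set limit, or well fluorescence over plate mean plus 4 SD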;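 also: Nile Red retained in pooled yeast measured as flow cytometry median fluorescence; 0% = buffer negative control and 100% = Enniatin B positive control; higher means more Nile Red kept so more efflux inhibition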
SUMO Mot1 rescue: SUMOylation pathway inhibition by Mot1-301 growth rescue | S. cerevisiae Mot1-301 growth rescue, ATP luminescence, 38.5C; percent above DMSO median, 100 means doubled | growth rescue, % at 18.8 µM | actives 1% (n = 320,000);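 active = every valid replicate shows activation above 250% relative to neutral control wells; inactive = the rest, any valid replicate at or below 250%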;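 also: OY570 slx delta 5 strain wells were the positive control but not used for scaling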
Mot1 SUMO dose: SUMO pathway inhibitors in yeast Mot1-301 growth | 2,300 tested, under 10 active | shares compounds with SUMO Mot1 rescue | S. cerevisiae Mot1-301 galactose growth, ATP luminescence, 24 h; -100 = growth of slx-deleted rescue strain | growth activity, percent, % at 42 µM;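 active = Signal drops as the depositor expects, and the fitted half-maximal dose is no more than ten times the top valid tested dose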;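 also: more negative values mean stronger growth rescue toward the control strain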
AHR act confirm: confirmation of human aryl hydrocarbon receptor activators. actives 87% (n = 2,300). shares compounds with AHR act. human cells, AHR-responsive luciferase reporter, luminescence. activation, % at 9 µM; in the data active = activation above about 49%;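 also: HepG2 hepatoma cells carrying a DRE-driven firefly luciferase reporter; 0% = vehicle wells and 100% = reference agonist wells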
PXR act counter: counter-screen for AHR activators: human PXR activators; cell-based PXR reporter, luciferase luminescence; actives 88% (n = 2,300); activation, % at 11.6 µM; AID 434939; shares compounds with AHR act; in the data active = activation above about 11%;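 also: human hepatoma DPX-2 cells expressing full-length human PXR; 0% = DMSO and 100% = reference agonist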
Target sequence (O75469 whole entry, looked up): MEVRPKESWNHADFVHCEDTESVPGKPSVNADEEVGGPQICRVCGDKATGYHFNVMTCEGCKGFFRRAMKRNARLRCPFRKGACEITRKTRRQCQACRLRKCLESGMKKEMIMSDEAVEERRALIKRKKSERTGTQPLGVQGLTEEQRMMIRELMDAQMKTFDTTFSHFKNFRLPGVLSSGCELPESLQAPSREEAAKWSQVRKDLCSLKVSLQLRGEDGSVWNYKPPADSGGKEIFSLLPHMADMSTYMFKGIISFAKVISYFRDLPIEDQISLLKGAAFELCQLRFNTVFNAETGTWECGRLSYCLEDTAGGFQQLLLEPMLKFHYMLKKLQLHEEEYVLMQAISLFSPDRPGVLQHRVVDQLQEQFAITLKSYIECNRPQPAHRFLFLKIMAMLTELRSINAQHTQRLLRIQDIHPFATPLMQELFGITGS
Yeast cmpd fluor: compound fluorescence in yeast efflux pump counter-screen; shares compounds with Efflux pump inh; AID 588517; S. cerevisiae AD/pABC3, flow cytometry; fluorescence ratio to DMSO, % at 10 µM; actives 4% (n = 1,700);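 active = fluorescence ratio to DMSO above its plate's cutoff, the plate mean ratio plus 5 SD, cut at about 210% in these data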;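 also: unstained yeast with no Nile Red so the signal is compound autofluorescence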
Mdr1 pump inh: blocks the Candida albicans Mdr1 efflux pump in yeast; shares compounds with Efflux pump inh; S. cerevisiae AD/CaMDR1, Nile Red efflux, flow cytometry; inhibition, % at 10 µM; actives 1% (n = 1,700); AID 588518; in the data active = inhibition above about 26%;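 also: 0% = DMSO vehicle and 100% = reference inhibitor; higher means more Nile Red retained so more efflux inhibition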
CaCdr2 efflux inh: blocks the Candida albicans Cdr2 efflux pump in yeast; shares compounds with Efflux pump inh; S. cerevisiae AD/CaCDR2, Nile Red retention, flow cytometry; Nile Red retention ratio vs DMSO, % at 10 µM; actives 4% (n = 1,700); in the data active = Nile Red retention ratio vs DMSO above about 190%;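 also: higher ratio means more blocking of Cdr2 efflux of the dye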
Cdr1 pump inh: inhibitors of Candida albicans Cdr1 efflux pump; AID 588522; shares compounds with Efflux pump inh; actives 1% (n = 1,700); inhibition, % at 10 µM; S. cerevisiae AD/CaCDR1, Nile Red efflux, flow cytometry;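 active = inhibition above the screen-wide mean plus twice its standard deviation, cut at about 32% in these data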
* = called active by the depositor; nt = no result given; + = active, no number.

SMILES | VLA-4 inh | Bfl-1 A1 inh | ALR inh | AHR act | Efflux pump inh | SUMO Mot1 rescue | others
Cc1cc(C(=O)N=Nc2c(O)n(C)c3ccccc23)c(C)o1 | 15 | -4 | nt | 24 | 0 | -10
CC1=NN(c2ccccc2)C(=O)C1/C=C1\C(=O)NC(=O)N(c2cc(C)cc(C)c2)C1=O (stereo not drawn) | -5 | -1 | 8 | 14 | 0 | nt
CCc1ccc2c(CN3CC=C(c4ccccc4)CC3)cc(=O)oc2c1 | 0 | 1 | -2 | 1 | 10* | 0 | Yeast cmpd fluor=107;Mdr1 pump inh=0;CaCdr2 efflux inh=101;Cdr1 pump inh=0
CN1CCC(c2c[nH]c3ccccc23)C1 (stereo not drawn) | 13 | 0 | 4 | 34 | 0 | -13
CCC1(OC(=O)c2ccccc2)CC(C)N(C)CC1C (stereo not drawn) | 7 | -1 | -4 | 0 | 0 | -8
O=C1NC(=O)C(=Cc2coc3ccccc3c2=O)C(=O)N1 | 6 | -1 | 14 | 1 | 0 | 50
CCOC(=O)C1(c2ccccc2)CCN(CCC(=O)Nc2ccccc2OC)CC1 | 1 | 0 | 1 | 1 | 0 | 378* | Mot1 SUMO dose=1
COc1ccc2c(c1)[C@@]13CCC=C[C@H]1[C@@H](C2)NCC3 | 24 | 0 | 1 | 0 | 0 | 455* | Mot1 SUMO dose=0
CCOP(=O)(OCC)c1cc(CC)ccc1O | 7 | 0 | -4 | 0 | 0 | + | Mot1 SUMO dose=0
Cc1cccc(N2CCc3c2nc2ccccc2c3N)c1 | 3 | 2 | 3 | 83* | 0 | 95 | AHR act confirm=86*;PXR act counter=55*
CCN(CC)C(=O)c1ccc(NC(=O)CNC(C)c2cccc3ccccc23)cc1 (stereo not drawn) | 7 | 1 | -9 | -2 | 0 | 17
O=C1CN=C(c2ccc(Cl)cc2)c2oc3ccccc3c2N1 | 5 | 0 | nt | 104* | 0 | -1 | AHR act confirm=119*;PXR act counter=31*
OC(CNC1CCCCCCC1)c1ccccc1 (stereo not drawn) | 0 | -1 | -3 | -3 | 0 | 126
CC1CCCC(C)N1/N=C/c1c[nH]c2ccc(Br)cc12 (stereo not drawn) | -1 | 0 | 99* | 89* | 1 | -12 | AHR act confirm=83*;PXR act counter=60*
COc1ccc(-n2c(O)c(/C=C3\C=Nc4ccc(Br)cc43)c(=O)[nH]c2=O)cc1 | 9 | -2 | 3 | 14 | 0 | -11
COc1cccc(-c2nc(CS(=O)CC(=O)N3CCC4(CC3)OCCO4)c(C)o2)c1 (stereo not drawn) | 2 | 1 | nt | 1 | 0 | -16
COc1ccccc1-n1c(CNCC2CCCO2)nc2ccccc2c1=O (stereo not drawn) | 2 | 1 | -5 | 81* | 0 | -13 | AHR act confirm=48*;PXR act counter=37*
CCC(=NCc1cccnc1)c1c(O)n(-c2ccccc2)c(=O)[nH]c1=O | 9 | 0 | -13 | 4 | 0 | -13
CCOc1c(P(=S)(N(C)C)N(C)C)c(C)nn1-c1ccccc1 | 6 | 0 | 4 | 10 | 0 | 891* | Mot1 SUMO dose=0
COc1cc2c(cc1O)[C@@H]1Cc3ccc(OC)c(O)c3CN1CC2 | 30 | 0 | 54 | 1 | 0 | 2
CC1(C)Cc2c(sc3c2C(=O)NC(c2cccnc2)N3)CO1 (stereo not drawn) | -11 | 0 | 19 | 24 | 0 | -6
CC1CCC(NCC(O)c2ccccc2)CC1 (stereo not drawn) | 12 | 0 | 5 | 2 | 8.2* | -14 | Yeast cmpd fluor=108;Mdr1 pump inh=0;CaCdr2 efflux inh=100;Cdr1 pump inh=0
COc1ccccc1NC(=O)COC(=O)c1cn(C)c2ccccc12 | -6 | 0 | 0 | 5 | 1 | 155
C=C1C(O)[C@@H]2O[C@]3(CC[C@H](/C=C/C(C)[C@@H]4CC(C)=CC5(O[C@H](C[C@@](C)(O)C(=O)O)CCC5O)O4)O3)CC[C@H]2O[C@@H]1C(O)CC(C)[C@H]1OC2(CCCCO2)CCC1C (stereo partly drawn) | 36 | -2 | 0 | -9 | 0 | 888* | Mot1 SUMO dose=-2
CC(C)C/C(=N/O)c1c[nH]c2ccccc12 | 12 | 1 | 32 | 16 | 0 | 572* | Mot1 SUMO dose=1
SMILES | VLA-4 inh | Bfl-1 A1 inh | ALR inh | AHR act | Efflux pump inh | SUMO Mot1 rescue | others
C(CCc1nn[nH]n1)CCc1nn[nH]n1 | 5 | 0 | 1 | -3 | 0 | -2
CSC1=NP(=S)(SC)N2CCCC2=C1C#N (stereo not drawn) | 7 | 0 | 0 | 0 | 0 | -9
OC1(c2ccc(F)cc2)CC2CCC(C1)N2Cc1nnnn1C1CCCCC1 (stereo not drawn) | 1 | 0 | -2 | 0 | 0 | 674* | Mot1 SUMO dose=1
O=C(COc1ccccc1)c1cn(Cc2ccccc2)c2ccccc12 | -17 | -1 | nt | 84* | -1 | 5 | AHR act confirm=66*;PXR act counter=103*
CC(C)=CCOc1c2occc2cc2ccc(=O)oc12 | 7 | 0 | -4 | 114* | 0 | 4 | AHR act confirm=86*;PXR act counter=78*
Cc1[nH]c2ccccc2c1CCN | -2 | 1 | 16 | 21 | 0 | -12
CCOC(=O)c1c(C)n(COCCO)c2ccc(O)cc12 | 17 | 0 | -10 | 17 | 7.5* | -23 | Yeast cmpd fluor=92;Mdr1 pump inh=0;CaCdr2 efflux inh=91;Cdr1 pump inh=0
COc1ccc2c(c1)/C(=C/c1cnc[nH]1)C(=O)N2 | -2 | 0 | 70 | 248* | 0.8* | -23 | AHR act confirm=49*;PXR act counter=15*;Yeast cmpd fluor=106;Mdr1 pump inh=0;CaCdr2 efflux inh=93;Cdr1 pump inh=0
COC[C@]12CN(C)C3C4[C@H](OC)[C@H]1C3([C@@H](OC)C[C@H]2O)[C@@H]1C[C@@]2(O)[C@H](OC(=O)c3ccccc3)[C@@H]1[C@]4(OC(C)=O)[C@@H](O)[C@@H]2OC | -13 | 0 | -7 | 0 | 0 | -8
COC(=O)C1=C(c2ccc(OC)c(OC)c2)C[C@@H]2CC[C@H]1N2C(=O)NCCNC(C)=O | 0 | 0 | -1 | 1 | 0 | 5
NC(=O)Nc1ccc(C(=O)OCC(=O)Nc2ccc(Cl)cc2C(=O)c2ccccc2)cc1 | 11 | 0 | 2 | 93* | 1 | 1 | AHR act confirm=5;PXR act counter=14*
